GDH-TPI counter: counter-screen for M. tuberculosis FBA inhibitors: GDH-TPI coupled enzymes. GDH-TPI coupled enzyme counterscreen, NADH absorbance. inhibition, % at 4.8 µM. actives 1.2% (n = 360,000). AID 588335; in the data active = inhibition above about 30%
PrP 5UTR inh: inhibition of PrP 5' UTR reporter expression | cell-based PrP 5' UTR mRNA reporter, plate reader | actives 0.35% (n = 340,000) | AID 488862 | inhibition, % (test concentration not listed); in the data active = inhibition above about 52%
PfHsp40 rescue: compounds rescuing yeast from Plasmodium falciparum HSP40 toxicity; S. cerevisiae expressing PfHsp40, growth rescue, ATP luminescence; growth rescue, % at 12.5 µM; actives 0.68% (n = 340,000); AID 504582; in the data active = growth rescue above about 28%, passing the limit was not always enough;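 note: yeast W303a lacking pdr1 and pdr3 grown in galactose medium; growth measured after three days at 30 °C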
FBA Mtb inh: inhibitors of M. tuberculosis fructose-bisphosphate aldolase. inhibition, % at 1 µM. purified M. tuberculosis FBA, fluorescence read-out. P9WQA3. actives 2.3% (n = 360,000); in the data active = inhibition above about 27%
Target sequence (P9WQA3 whole entry, looked up): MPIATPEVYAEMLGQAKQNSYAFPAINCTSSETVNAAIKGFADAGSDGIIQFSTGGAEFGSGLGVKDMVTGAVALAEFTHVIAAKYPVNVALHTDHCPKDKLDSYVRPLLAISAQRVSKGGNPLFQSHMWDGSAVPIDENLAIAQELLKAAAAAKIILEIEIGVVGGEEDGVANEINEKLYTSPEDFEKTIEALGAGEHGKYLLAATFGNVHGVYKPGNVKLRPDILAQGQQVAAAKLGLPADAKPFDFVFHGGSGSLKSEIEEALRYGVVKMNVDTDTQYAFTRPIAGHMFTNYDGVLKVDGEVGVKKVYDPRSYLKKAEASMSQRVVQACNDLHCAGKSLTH
PrPC TRFRET: inhibitors of human cell surface prion protein PrPC. TR-FRET read-out. inhibition, % at 13.8 µM. actives 0.43% (n = 370,000). AID 720596; in the data active = inhibition above about 24%
BJeLR viability: BJeLR cell viability loss. BJeLR (HRASV12) viability, CellTiter-Glo ATP luminescence, 48 h. inhibition, % (no concentration beside the values). actives 0.17% (n = 300,000); in the data active = inhibition above about 50%
A number is an active result; – = inactive; · = not tested or not shown; + = active, no number. Shown are actives, neighbours in structure and some others; about 4.5% of the full set was active somewhere.

SMILES | GDH-TPI counter | PrP 5UTR inh | PfHsp40 rescue | FBA Mtb inh | PrPC TRFRET | BJeLR viability
CC(C)OC(=O)c1cc(C(=O)c2cc(F)ccc2O)coc1=N | 36.4 | – | – | – | – | –
C[C@H](O)[C@@H]1CN2CCc3c([nH]c4c(-c5ccc6c(c5)OCO6)cccc34)[C@@H]2C[C@@H]1N(C)C(=O)Nc1ccccc1 | · | · | · | · | – | ·
COCC#Cc1ccc(CC[C@H]2O[C@H]3CC[C@H](CO)O[C@H]3C[C@H]2n2cc(C(C)(C)O)nn2)cc1 | · | · | · | · | – | ·
CCCC(C)C(=O)Nc1ccc(Cl)cn1 (centres undefined) | 31 | – | – | – | – | –
O=C(CSc1nnc(-c2ccncc2)n1-c1ccccc1)Nc1cccc2ccccc12 | · | · | · | · | – | ·
Cc1cnc(CNC(=O)c2csc([C@@H]3C[C@H](O)[C@@H](CO)O3)n2)cn1 | – | · | · | – | – | ·
COc1ccc(-c2cc(-c3ccccc3)n3ncnc3n2)cc1 | 33 | – | – | 170 | – | –
CCC(CC)NC(=O)O[C@H]1CC[C@@]23CCCN2C(=O)CCC[C@H]3[C@H]1C | · | · | · | · | – | ·
COc1ccc(Nc2cc3n(c(=O)n2)CCc2cc(OC)c(OC)cc2-3)c(C)c1 | 33 | – | – | – | – | –
CCCCn1c(N)c(N(CC(C)C)C(=O)COC(=O)c2ccccc2NCCO)c(=O)[nH]c1=O | – | – | – | 125 | – | –
O=C(CSc1nc2ccccc2c(=O)[nH]1)Nc1ccc([N+](=O)[O-])cc1 | 38 | – | – | – | – | ·
C=CCC[C@@H](Cc1ccc(F)cc1)C(=O)OC[C@H](C)NC(=O)[C@@H](CC=C)CC(=O)N(CCO)Cc1ccccc1 | – | – | – | – | – | ·
COc1cccc(Oc2coc3c(CN4CCOCC4)c(O)ccc3c2=O)c1 | – | – | – | 115 | – | –
COc1cc2c(cc1OC)-c1cc(Nc3ccc4c(c3)OCCO4)nc(=O)n1CC2 | 36 | – | – | – | – | –
C=CCC[C@@H](Cc1ccc(F)cc1)C(=O)OC[C@@H]1CCCN1C(=O)[C@@H](CC=C)CC(=O)N[C@@H](CO)Cc1ccccc1 | – | – | 41 | – | – | ·
CCSc1nc2c(c(=O)n(C)c(=O)n2C)n1Cc1ccc(Cl)cc1 | – | – | – | – | – | –
CCOC(=O)C1CCN(C(=S)Nc2cccc(C)c2C)CC1 | – | – | – | – | – | –
O=[N+]([O-])c1ccc2nc(-c3ccc(Cl)cc3)n(OCc3ccccc3)c2c1 | 34 | – | – | – | – | –
Cn1nccc1C(=O)NC1CCCc2c1cnn2-c1cc(F)cc(F)c1 (centres undefined) | – | – | – | + | – | –
Cc1c(NC(=S)N/N=C\c2ccccc2O)c(=O)n(-c2ccccc2)n1C | 30.8 | – | – | – | – | –
COc1ccc(C(=O)N(C)[C@H]2C[C@H]3c4[nH]c5cccc(-c6ccccc6)c5c4CCN3C[C@H]2[C@H](C)O)cc1 | · | · | · | · | – | ·
CCn1c(NC(=O)c2ccccc2)nc2ccccc21 | – | – | – | – | – | –
C(=N/N1CCN(c2ccccc2)CC1)/c1ccco1 | · | · | · | · | – | ·
Cc1cccn2c(=O)c3cc(C(=O)NC(C)C)c(=N)n(Cc4ccncc4)c3nc12 | – | – | – | + | – | –
Cc1cc2c(cc1C)CSC(c1c(O)ccc3ccccc13)SC2 | – | – | 160 | – | – | –
SMILES | GDH-TPI counter | PrP 5UTR inh | PfHsp40 rescue | FBA Mtb inh | PrPC TRFRET | BJeLR viability
COc1cc(OC)cc(C(=O)Nc2ccc(N(C)C)c3ccccc23)c1 | – | – | – | – | – | –
CN(C)C(=O)/C(=C/c1ccc(-c2cccc([N+](=O)[O-])c2)o1)NC(=O)c1ccccc1 | 52.9 | – | – | – | – | –
Cc1ccc(-c2nc(C3CCCN(S(=O)(=O)c4ccc(Cl)s4)C3)no2)cc1 (centres undefined) | · | · | · | · | – | ·
CC(C)CN(Cc1c(O)ccc2c3c(c(=O)oc12)CCC3)CC(C)C | – | – | – | + | – | –
O=C(CSc1nnc(-c2ccccc2O)n1Cc1ccccc1)NNC(=O)c1ccccc1O | – | – | 305 | – | – | –
O=c1nccc(N/N=C/c2ccccc2O)[nH]1 | 38 | – | – | – | – | –
Cc1cccc(/C=C(\C(=O)C(=O)O)c2ccc3ccccc3n2)c1 | – | – | – | – | – | –
C#CCN(CC=C)Cc1ccc(OC)cc1OC | · | · | · | · | – | ·
O=C(O)CSc1nnc(-c2ccccc2O)n1Cc1ccccc1 | – | – | – | – | – | –
CC(C)(O)[C@H](O)Cc1cc2ccc(=O)oc2cc1O[C@@H]1O[C@H](CO)[C@@H](O)[C@H](O)[C@H]1O | – | – | – | – | – | ·
Cc1cc(C)cc(NC(=O)N2CCC(c3nc4ccc(Cl)cc4[nH]3)CC2)c1 | · | · | · | · | – | ·
N#CCCn1cc(C(=O)O)c(-c2cccs2)n1 | – | – | – | – | – | –
CC(C)(O)[C@@H]1Cc2c(ccc3ccc(=O)oc23)O1 | – | – | – | + | – | –
Cc1ccc(C(=O)OCc2nnc(-c3ccc(Br)cc3)o2)cc1 | – | – | 27 | – | – | –
Cc1c(CC(=O)O)c(=O)oc2cc3c(cc12)CCC(C)(C)O3 | – | – | – | + | – | –
CNc1ccc(-c2cccc(CO)c2)cn1 | – | · | · | 171 | – | ·
CN(Cc1ccccc1)C(=O)OCc1cn(Cc2cccc(F)c2F)nn1 | · | · | · | · | – | ·
COC(=O)C1=C(C)N(C)C(=O)NC1c1cc2c(cc1[N+](=O)[O-])OCO2 (centres undefined) | – | – | 35 | – | – | –
CCCc1sc(N/N=C/c2ccccn2)nc1-c1ccc(F)cc1 | – | – | 38 | – | · | 61
COc1ccc(C(C(=O)NC(C)(C)C)N(C(=O)CCC(=O)Nc2cc(C)on2)c2cccc(F)c2)cc1 (centres undefined) | – | – | – | – | – | –
COc1cc(/C=N/N=C(/N)c2nonc2N)cc(Br)c1OCc1ccccc1C | 34 | – | – | – | – | –
